# SUMO Mot1 rescue: blocks SUMOylation pathway, rescuing yeast Mot1-301 growth. S. cerevisiae Mot1-301 growth rescue, ATP luminescence, 38.5C; percent above DMSO median, 100 means doubled. hit rate 1% among 320,000. growth rescue, % at 18.8 µM;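 active means every valid replicate shows activation above 250% relative to neutral control wells; inactive means the rest, any valid replicate at or below 250%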;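 further: OY570 slx delta 5 strain wells were the positive control but not used for scaling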
# ALR inh: inhibitors of human sulfhydryl oxidase ALR. P55789. AID 485317. inhibition, % (no concentration beside the values). purified ALR, DTT oxidation, H2O2 HRP-luminol luminescence. hit rate 3.8% among 290,000;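 active means mean replicate inhibition above about 79%, with every replicate also reaching it, limit read from the data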
# Target sequence (P55789 whole entry, looked up): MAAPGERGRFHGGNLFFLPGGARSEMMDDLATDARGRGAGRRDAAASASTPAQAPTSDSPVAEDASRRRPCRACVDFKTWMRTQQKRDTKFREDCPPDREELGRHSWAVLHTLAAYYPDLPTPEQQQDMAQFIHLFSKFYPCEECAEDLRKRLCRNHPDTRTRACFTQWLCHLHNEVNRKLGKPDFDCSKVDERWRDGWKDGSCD
# M18AAP inhibitor: blocks P. falciparum M18 aspartyl aminopeptidase; recombinant PfM18AAP, H-Glu-NHMec fluorogenic cleavage; inhibition, % at 7.35 µM; hit rate 1.2% among 290,000;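 active means inhibition above the campaign mean inhibition over all tested compounds plus 3 SD, cut at about 28% in these data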;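 further: 0% = plate median of test compound wells and 100% = 2 mM ZnCl2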
# HIF act: HIF pathway transcriptional activation. activation, % at 7.5 µM (by protocol). hit rate 0.32% among 300,000. U2OS HRE-luciferase reporter, luminescence; normalized: DMSO 0%, desferrioxamine 100%;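 active means mean activation of at least 10% of the iron chelator positive control signal, with at least half of replicates also reaching 10%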
# The depositor's hits bear a star; nt = no result given. Compounds with a hit are over-represented: about 5.3% of the library has one in this group of screens.
SMILES,SUMO Mot1 rescue,ALR inh,M18AAP inhibitor,HIF act
COc1cccc(NC(=O)Cn2c(CCC(=O)O)ccc2-c2ccc(C)cc2)c1,-13,13,5,0
COc1c(Cl)cc(-c2noc(C)c2C(=O)NC(C)C)cc1Cl,6,93*,0,nt
Cc1[nH]c(C)c(S(=O)(=O)NCCc2ccccc2)c1C(=O)N1CCCC1,19,-6,-4,0
Cc1ccc2[nH]c(C(=O)O)c(NC(=O)CN3CCN(c4cccc(C)c4C)CC3)c2c1,-3,94*,-13,0
CC(C)Oc1ccc(/C=C/C(=O)NCC2COc3ccccc3O2)cc1 (centres undefined),33,0,-1,0
CC(C)=NNc1nc2c(c(=O)n(C)c(=O)n2C)n1CCc1ccccc1,6,-69,13,-1
O=C(CN1CCC(NC(=O)C2CC2)CC1)Nc1cccc(F)c1,-12,-9,-2,0
CCOC(=O)c1cnc2c(ccc3ccccc32)c1N,-18,5,-3,6
CCc1ccccc1Nc1ccc(C(=O)O)cc1N,-20,99*,3,0
C=CCn1c(COc2cccc3ccc(C)nc23)nnc1SCC(N)=O,6,-5,-6,-38
COc1ccc(C(c2sc3ncnn3c2O)N2CC(C)OC(C)C2)cc1OC (centres undefined),-5,nt,3,1
Cc1ccccc1-n1c(O)c(/C=C/C=Nc2ccccc2)c(=O)[nH]c1=O,10,-9,3,0
O=C(CSc1nnc(Cc2ccccc2)n1-c1ccccc1)NNC(=O)Cc1ccccc1,1,98*,-19,1
COC(=O)c1ccc(/C=C/C(=O)c2ccc(OC)c(OC)c2)cc1,91,99*,10,0
CC(C)(C)c1csc(NC(=O)CSc2nc3ccccc3c(=O)[nH]2)n1,-8,94*,-3,0
O=C(Cc1ccc(Cl)cc1)NNC(=S)NC(=O)c1cccs1,166,98*,-1,0
CCC(=O)N1CCN(c2ccccc2NC(=O)COc2cc(C)ccc2C(C)C)CC1,21,-2,-2,0
COc1ccc(C)cc1NCc1ccc(OC)c(C)c1OC,20,77*,7,1
COc1cccc(-c2cc(N3C(=O)Nc4ccccc4N3O)n[nH]2)c1,-10,-24,-1,0
O=[N+]([O-])c1ccccc1/C=N/NC1=NCCCCC1,0,-3,-5,2
C/C(=N\NC(=O)c1ccc(F)cc1)c1ccccn1,152,0,-11,-16
O=C(Nc1ccc(CN2CCOCC2)cc1)c1ccco1,-11,77*,-1,2
O=c1c2c3c(sc2n2c(=S)[nH]nc2n1-c1ccccc1)CCC3,-12,24,-1,-1
CC(=O)Nc1ccc(NC(=S)NC(=O)/C=C/c2ccco2)cc1,-4,0,8,-1
Cc1ccc(SCCNC(=O)c2ccccc2)cc1,-6,-4,-3,0
SMILES,SUMO Mot1 rescue,ALR inh,M18AAP inhibitor,HIF act
Cc1sc(NC(=O)CSc2nc(O)cc(=O)[nH]2)nc1-c1ccccc1,-6,99*,3,0
O=C(COc1coc(CN2CCN(c3ccc(F)cc3)CC2)cc1=O)NC1CCCC1,297*,3,nt,1
O=C1CCC(=O)N1c1ccc(CSc2nc3ccccc3[nH]2)cc1,33,99*,-28,1
CCN(CC(=O)Nc1ccccc1OC)C(=O)CSCc1ccc(C)cc1,0,-3,nt,nt
Cc1oc(-c2cccs2)nc1CS(=O)CC(=O)NCCCN1CC(C)CC(C)C1 (centres undefined),4,99*,-16,0
COCCn1nnnc1SCC(=O)NCc1ccc2c(c1)OCO2,5,96*,1,0
CCCN1C(=O)c2ccccc2NC1c1ccc(O)c(OCC)c1 (centres undefined),3,86*,3,-2
CN(Cc1ccccc1)C(=O)COC(=O)c1cc(=O)c2ccccc2o1,18,-2,nt,nt
Cc1cc(=O)oc2c3c4c(cc12)OCCN4CCC3,nt,97*,6,1
CCSC1=NSC2=NC(=O)/C(=C\c3coc4ccccc4c3=O)C(=N)N12,9,98*,7,nt
Cc1cccc(OCc2nc(-c3cccnc3)no2)c1,-1,-6,3,2
O=C(O)COc1ccccc1-c1nc(-c2ccccc2)c(-c2ccccc2)[nH]1,64,98*,-3,-1
O=C(CN1CCN(c2ccc(O)cc2)CC1)Nc1cc([N+](=O)[O-])ccc1Cl,-2,99*,33*,0
COC(=O)CC1SC(=O)NC1=Nc1ccc(O)cc1 (centres undefined),-9,96*,3,0
N#Cc1c(/N=C/c2ccc(-c3ccc(C(=O)O)c(Cl)c3)o2)sc2c1CCCC2,-12,99*,nt,nt
CC(NC(=O)C1CCC(C(=O)NC(C)c2ccccc2)CC1)c1ccccc1 (centres undefined),-4,-6,-6,-2
COc1ccc2nc(NC(=O)CSc3ccccc3)sc2c1,0,-48,0,2
CCn1cc(C(=O)N[C@H](C(=O)NCCN2CCOCC2)C(C)C)c(=O)c2cc3c(cc21)OCO3,-12,8,-3,0
CSc1ccccc1OCc1cc(C(=O)N2CCC(Oc3cccnc3)CC2)no1,99,-18,0,2
CCOC(=O)/C(=C/c1c[nH]c2ccccc12)NC(C)=O,-9,97*,-6,0
CC(=O)NC(c1ccc(Cl)cc1)c1c(O)ccc2ccc(O)cc12 (centres undefined),-13,96*,-7,0
CCOc1ccc(NC(=O)CSc2nccn2C)cc1,-13,99*,2,1
CCOc1ccc(NC(=O)c2ccc3c(SCC(=O)O)c4c(nc3c2)CCCC4)cc1,-3,16,-2,0
Cc1cc2c(=O)n(C)c(SCC(=O)Nc3cccc(O)c3)nc2s1,2,99*,5,0
CC1CC(C)CN(C(=O)C(C)N(C)CC(=O)Nc2ccccc2Cl)C1 (centres undefined),61,0,6,nt
SMILES,SUMO Mot1 rescue,ALR inh,M18AAP inhibitor,HIF act
COc1ccc(NC(=O)C2=CC=CN3CCS(=O)(=O)N=C23)c(OC)c1,7,-7,nt,nt
Cc1ccc(S(=O)(=O)N(Cc2cc3cc4c(cc3[nH]c2=O)OCCO4)CC2CCCO2)cc1 (centres undefined),332*,2,-3,1
COc1cc(OC)nc(Oc2ccc(NC(C)=O)cc2)n1,7,-21,-6,0
O=C(O)CNC(=O)CC1S/C(=N/N=C2/NC(=O)CS2)NC1=O (centres undefined),122,90*,2,0
O=C(Nc1ccc(F)c(Cl)c1)C1CC2CCC1C2 (centres undefined),0,-20,nt,0
O=C(c1ccccc1)N1CCN(CC2CC=CCC2)CC1 (centres undefined),-4,-1,32*,0
O=C(COc1ccccc1)NNC(=O)COc1ccc([N+](=O)[O-])cc1,12,0,20,0
COc1ccc(C2=CC3=C(Br)C(=O)C(C)(O)C(=O)C3=CO2)cc1 (centres undefined),1,90*,nt,1
CCOC(=O)c1ccc(NC(=S)NC(=O)c2cncc(Br)c2)cc1,-4,6,-4,1

# Source: PubChem (several laboratories)
